Assay outcomes: PubChem BioAssay, Buhrlage Lab, Dana-Farber Cancer Institute and Novartis Institutes for BioMedical Research (Cambridge, Mass)
Rows were chosen to be rich in hits. Some 13% of all compounds tested hit in one or more screens of this group.
USP30 block = inhibitors of human USP30 deubiquitinase; 47,000 tested, 5.3% active; Ubiquitin carboxyl-terminal hydrolase 30 (Homo sapiens), Q70CQ3; inhibition, % at 25 µM; purified USP30, Ub-rhodamine cleavage fluorescence; AID 1645860, 2021
USP28 inh = inhibitors of human USP28 deubiquitinase. 47,000 tested, 3% active. purified USP28, Ub-rhodamine cleavage fluorescence, 30 min. inhibition, % at 25 µM
OTUD3 inh = inhibitors of human OTUD3 deubiquitinase; OTU domain-containing protein 3 (Homo sapiens), Q5T2D3; inhibition, % at 25 µM; purified OTUD3, Ub-rhodamine fluorescence, 2 h; 47,000 tested, 0.7% active; AID 1645858, 2021
USP8 block = inhibitors of human USP8 deubiquitinase | Ubiquitin carboxyl-terminal hydrolase 8 (Homo sapiens), P40818 | purified USP8, Ub-rhodamine cleavage fluorescence, 30 min | inhibition, % at 20 µM | 47,000 tested, 4.2% active | AID 1645853, 2021
USP17 inh = inhibitors of human USP17 deubiquitinase. 47,000 tested, 6.5% active. inhibition, % at 50 µM. AID 1645855, 2021. purified USP17, Ub-rhodamine cleavage fluorescence, 3 h. Ubiquitin carboxyl-terminal hydrolase 17-like protein 5 (Homo sapiens), A8MUK1
A number is an active result; i = inactive; nt = no result shown. Rule as the data show it: active = inhibition above about 30%; inactive = the rest.

SMILES	USP30 block	USP28 inh	OTUD3 inh	USP8 block	USP17 inh
O=c1[nH]c(=O)c2c(-c3ccc(-c4ccccc4)cc3)ccnc2[nH]1	45	i	i	76	i
COc1ccc(-c2noc([C@@H]3CCCN3Cc3cccc(C#N)c3)n2)cn1	i	i	i	i	i
COc1cnc(-c2ccccn2)nc1Sc1ccc(C)cc1	60.4	i	i	i	i
Cc1ccc(-n2cc(C(=O)N3CCN(c4ccccc4)CC3)nn2)cc1	43.7	i	i	39.6	39.8
Cc1ccc(S(=O)(=O)N(Cc2cc3ccc(C)cc3[nH]c2=O)CC2CCCO2)cc1 (configuration not stated)	i	i	i	i	i
C[C@H]1C(=O)N(C)[C@@H]2CCN(C(=O)C3CCCCC3)[C@@H]2C(=O)N1C	32.7	i	i	i	i
Cc1cc(NC(=O)CSc2nnc(COc3ccc(Cl)cc3)o2)no1	i	i	i	i	i
O=C(COc1ccc2c(c1)OCO2)Nc1ccc(N2CCOCC2)cc1	i	i	i	i	i
CC1CC1c1nnc(C2(c3ccc(Br)cc3)CCOCC2)o1 (configuration not stated)	i	i	i	i	i
Fc1cccc(-n2cc(-c3noc(-c4ccccn4)n3)nn2)c1	89	81	i	i	30
CCOc1ccccc1NC(=O)COc1cc(OC)ccc1C(=O)c1ccccc1	i	56	i	i	i
O=C(NCCc1ccccc1)c1cc2ccccc2c(=O)s1	nt	nt	i	i	73
Cc1nc(-c2ccc(-c3noc(-c4ccnn4C)n3)cc2)cs1	40	i	i	i	33
COc1ccccc1NCC(=O)N1c2ccccc2NC(=O)C1(C)C	i	i	i	33.7	i
CC1(O)CC(=O)c2c(cc3cc(O)cc(O)c3c2O)C1 (configuration not stated)	i	68	75	70	77
CC(C)(C)c1ccc(Cn2nnc3c(=O)[nH]c(C4CCN(S(=O)(=O)c5ccc(S(=O)(=O)NC6CC6)cc5)CC4)nc32)cc1	i	31.7	i	32.6	64.0
O=C(c1cc(-c2ccncc2)n[nH]1)N1CCC(C(=O)N2CC=C(c3ccccc3)CC2)CC1	i	i	i	i	64
O=C(c1ccc(F)cc1Cl)N1CCN(C(=O)c2cnn3ccccc23)CC1	i	i	i	i	i
COc1cc(CNC(=O)c2nc3n(n2)-c2ccccc2S(=O)(=O)N3)cc(OC)c1OC	i	i	i	i	i
c1ccc(CN2CCC3(COCc4cnc(N5CCOCC5)nc43)C2)cc1 (configuration not stated)	i	i	i	i	i
Cc1ccc2nc(NC(=O)CSc3nnc(-c4ccc5c(c4)OCO5)o3)sc2c1	i	i	i	i	i
COc1cc(S(=O)(=O)N2CCC(c3nc4c(nnn4Cc4ccc(F)cc4)c(=O)[nH]3)CC2)ccc1-n1cnnn1	46.9	i	i	i	32.4
Cc1cccc(C(=O)Nc2ccc(N3CCCCC3)c(NC(=O)Nc3ccccc3Cl)c2)c1	i	i	i	i	i
CCCCOc1cccc(C(=O)Nc2cccc3cccnc23)c1	i	i	i	i	i
Cc1cc2ncc(-c3ccsc3)c(N)n2n1	i	i	i	i	i
SMILES	USP30 block	USP28 inh	OTUD3 inh	USP8 block	USP17 inh
COc1ccc2cc3c(nc2c1)OC(=O)N(Cc1ccc(F)cc1)C3	i	i	i	i	i
COc1ccc(-c2ccc(C#N)c(SCc3cc4c(cc3Cl)OCO4)n2)cc1	i	i	i	i	42.6
COc1ccc2c(c1)c(N1CCCC1=O)c(C(=O)NCc1cccc(OC)c1OC)n2C	i	57.4	i	i	i
CCOc1cccc2nnc(NC(=O)Nc3ccccc3CC)n12	54	i	i	i	56
COc1ccc(C2CC(c3ccc(Cl)cc3)N(C(=O)C(C)(C)C)c3ncnn32)cc1 (configuration not stated)	i	i	i	i	i
O=C(COc1cccc(F)c1)N1CCSc2ccccc21	i	i	i	i	i
O=C(COC(=O)c1ccccc1O)Nc1ccc2[nH]c(=O)[nH]c2c1	34.4	i	i	i	i
O=C(NCc1ccc(F)cc1)C1CCN(c2cnc3nccnc3c2)CC1	i	i	i	i	i
Cc1cc(=O)sc2c1c(C)nn2-c1ccccc1	i	30	i	i	31
O=C(COC(=O)c1ccc2c(c1)OCO2)Nc1ccc2[nH]c(=O)[nH]c2c1	i	i	i	i	42.4
Cc1cccc(NC(=O)CSCC(=O)Nc2cccc3ccccc23)c1	i	i	i	i	i
Cc1sc2nc(C3CC3)n(C3CCN(C(=O)C4CCC4)CC3)c(=O)c2c1C	39	i	i	i	i
Cc1ccc(C2CC(c3ccccc3O)=Nc3ccccc3S2)cc1 (configuration not stated)	i	i	i	i	i
COc1ccc(CCNC(=O)COC(=O)c2ccc(N3CCCC3=O)cc2)cc1	81	i	i	30	84
CC1CCN(S(=O)(=O)N2CCCC(C(=O)NCc3ccccc3)C2)CC1 (configuration not stated)	36	i	i	i	i
Cc1cc(C)nc(-n2nc(C)cc2NC(=O)c2cccc(Cl)c2)n1	i	i	i	i	i
Cc1ccc(C(=O)Nc2ccc3c(c2)C(=O)N(C)c2ccccc2O3)cc1C	i	55	i	i	i
Cn1cc(C(=O)Nc2ccccc2F)c2[nH]c(=O)n(-c3ccccc3)c(=O)c21	i	i	i	i	i
COc1ccc(NS(=O)(=O)c2ccc(C(=O)Nc3cccc(C(C)=O)c3)cc2)cc1	i	i	i	i	45.7
CCOC(=O)N1CCN(c2cc(N3CCN(C(N)=O)CC3)nc(SC)n2)CC1	i	i	i	i	i
CCOc1ccc(NC(=O)COc2ccccc2C)c2cccnc12	i	i	i	i	i
Cc1ccc(-n2cc(C(=O)NCc3ccccn3)nn2)cc1C	i	i	i	i	i
NS(=O)(=O)c1ccc(CCNC(=O)c2ccc3c(=O)n4c(nc3c2)CCCC4)cc1	i	i	i	i	i
COCCn1cnc2c1c(=O)n(CC(=O)NCc1ccccc1OC)c(=O)n2Cc1ccccc1	45	i	i	i	31
COc1cc(OC)c2c(=O)cc(-c3ccccc3)oc2c1	i	i	i	i	i
O=S(=O)(c1ccccc1)N1CCN(c2ccc(-c3cccnc3)nn2)CC1	i	i	i	i	49
C[C@]12C(=O)N(c3ccccc3C(=O)NC3CCCC3)C(=O)N1CCc1c2[nH]c2ccccc12	i	i	i	i	i
CCn1cnc2c1c(=O)n(CC(=O)NCc1ccc3c(c1)OCO3)c(=O)n2Cc1ccccc1	i	i	i	i	37
